Tau ThT inhib: tau fibrillization inhibition (ThT binding) | recombinant tau K18 P301L, heparin-induced fibrillization, ThT fluorescence | Potency, µM (highest dose often 57.4 µM), actives largely listed as inhibitors | 270,000 compounds, 2.1% hits; further: nearly all actives have a fitted effect of over 55% in size
Target sequence (P10636 561-689 P618L limits assumed): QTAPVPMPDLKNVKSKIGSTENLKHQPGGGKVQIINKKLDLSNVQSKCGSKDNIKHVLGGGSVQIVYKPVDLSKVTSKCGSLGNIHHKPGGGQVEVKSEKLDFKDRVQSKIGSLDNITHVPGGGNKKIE
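Fibril formation assay: tau K18 P301L at 15 uM with trace Alexa 594 label, heparin inducer 20 uM, pH 7 sodium acetate buffer, 37 C for 6 hr; endpoint ThT signal.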
TRb SRC2 PPI: inhibitors of human thyroid hormone receptor beta-SRC2 interaction. TRbeta-SRC2 peptide binding, fluorescence polarization; receptor liganded with 1 µM T3. Potency, µM (doses to about 106 µM), most hits filed as inhibitors. AID 1469. P10828. 280,000 compounds, 0.065% hits; further: nearly all actives have a fitted effect of over 50% in size
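Each compound concentration gave % activity, normalized to unbound and bound Texas Red SRC2 controls, from polarization read after 5 hr ambient incubation with T3-loaded human TRb LBD.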
TexasRed fluor: counter-screen for TRb-SRC2 inhibitors: fluorescence interference | 280,000 compounds, 0.29% hits | TRb/SRC2 Texas Red total fluorescence interference | AID 1479 | Potency, µM (series often up to 106 µM); active means well fitted curve in either direction with a large enough effect; inconclusive means small, poorly fitted or top-dose-only effect
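Human TRβ ligand-binding domain (0.6 uM) and Texas Red SRC2 peptide (20 nM) in Tris buffer with 1 uM T3 and 5% DMSO were incubated with pinned compound for 5 hr at ambient temperature. Total fluorescence was computed as S + 2P (555/632 nm).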
Tau fibril FP: blocks human tau fibril formation measured by polarization; K18 P301L tau heparin fibrillization, Alexa594 FP, 6 h; Potency, µM (series often up to 57.7 µM), actives largely listed as inhibitors; 280,000 compounds, 0.39% hits; AID 1468; further: nearly all actives have a fitted effect of over 55% in size
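Human K18 P301L fragment (15 uM unlabeled plus 0.24 uM Alexa 594-labeled) in 100 mM sodium acetate pH 7 with compound, aggregation induced by 20 uM heparin for 6 hr at 37 C. ThT (30 uM) added for 1 hr, then Alexa 594 FP read.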
Tau fluor counter: counter-screen for tau fibril formation inhibitors; 280,000 compounds, 0.93% hits; tau K18 P301L (four-repeat tau fragment) Alexa594 fluorescence, heparin fibrillization; Potency, µM (top dose mostly 57.7 µM); further: nearly all actives have a fitted effect of over 55% in size
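Human K18 P301L tau (15 uM unlabeled plus 0.24 uM Alexa 594-labeled, final) in 100 mM sodium acetate pH 7 was mixed with compound and 20 uM heparin and incubated 6 hr at 37 C.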
JMJD2E inh: JMJD2E (human) inhibition | B2RXH2 | JMJD2E catalytic domain, FDH-coupled NADH fluorescence (FDH is formaldehyde dehydrogenase) | Potency, µM (doses to about 57.1 µM), usual class: inhibitors | 230,000 compounds, 1.6% hits; active means well fitted inhibition curve with a large enough effect, not every such curve was filed as active; inconclusive means small, poorly fitted or top-dose-only effect, or another doubt; inactive means no such curve, though single readings can be large or run the other way; further: nearly all actives have a fitted effect of over 50% in size
Target sequence (B2RXH2 1-337 limits assumed): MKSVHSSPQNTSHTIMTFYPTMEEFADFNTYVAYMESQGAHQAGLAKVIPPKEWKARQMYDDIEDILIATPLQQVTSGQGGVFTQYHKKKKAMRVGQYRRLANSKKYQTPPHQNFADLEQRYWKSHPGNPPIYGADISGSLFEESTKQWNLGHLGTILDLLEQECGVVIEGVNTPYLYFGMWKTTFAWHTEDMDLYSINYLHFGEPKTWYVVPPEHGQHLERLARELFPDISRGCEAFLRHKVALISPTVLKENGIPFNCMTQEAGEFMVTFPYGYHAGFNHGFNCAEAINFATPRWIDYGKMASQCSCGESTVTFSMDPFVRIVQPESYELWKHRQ
Each line names hits and unclear results; the compound was inactive in the other large screens; [ ] = remark or other dose. Most compounds without a hit are left out; they make up all but 3.5% or so of the library. Unless noted, the call rests on the fitted dose curve; in most records, active means well fitted curve in the direction sought with a large enough effect; inconclusive means small, poorly fitted or top-dose-only effect, or another doubt; inactive means no such curve, though single readings can be large; an effect the other way counts as inactive or inconclusive.

CC(=O)N1CCn2c3c(c(=O)c4cc(C)ccc42)CCC31 (stereo unspecified)	Tau ThT inhib 25.1µM, TRb SRC2 PPI inconclusive, Tau fibril FP inconclusive, Tau fluor counter inconclusive, JMJD2E inh inconclusive
O=C(Nc1ccc(-c2csc(Nc3ccccc3)n2)cc1)c1cc([N+](=O)[O-])cc(C(F)(F)F)c1	Tau ThT inhib 3.5µM, Tau fluor counter 4µM[quencher]
NC(=O)c1ccc(C(=O)c2ccc([N+](=O)[O-])cc2)cc1	none
COc1cccc(-c2nc(SCC(=O)NCC3CCCO3)c(-c3ccc(C)cc3)[nH]2)c1 (stereo unspecified)	Tau fluor counter inconclusive (no result: JMJD2E inh)
Cc1ccc(S(=O)(=O)NNc2ccccc2)c(C)c1	Tau ThT inhib 22.4µM, Tau fibril FP inconclusive
N#Cc1nc(-c2ccc(OCc3ccccc3Cl)cc2)oc1NCCCn1ccnc1	Tau ThT inhib inconclusive, JMJD2E inh 3.2µM
CCOC(=O)c1c(-c2ccccc2)oc2ccc(N(C(C)=O)S(=O)(=O)c3ccc(C)cc3)cc12	none (no result: JMJD2E inh)
CCOC(=O)c1c(C)[nH]c2c1cc(O)c1ccccc12	Tau ThT inhib 15.8µM, Tau fluor counter inconclusive
NC(=O)c1ccc(-c2ncc(-c3ccccc3)o2)cc1	JMJD2E inh inconclusive
CCOc1ccc(CNC(=O)CCS(=O)(=O)c2ccc3c(c2)oc(=O)n3C)cc1	none (no result: JMJD2E inh)
C[C@@H](c1ccccc1)N1C(=O)[C@@H]2[C@H]3C(=CC[C@H]2C1=O)C(=O)[C@H]1O[C@H]1[C@H]3O	Tau ThT inhib inconclusive, Tau fibril FP inconclusive (no result: JMJD2E inh)
Nc1nn2c(-c3ccccc3)cc(=O)[nH]c2c1N=Nc1ccc(O)cc1	none
COc1ccccc1-c1nc2s/c(=C\c3cccs3)c(=O)n2n1	Tau ThT inhib inconclusive, JMJD2E inh inconclusive
CCOC(=O)Cc1csc(NC(=O)c2sc3nc4c(C)cc(C)cc4cc3c2N)n1	Tau ThT inhib 16µM, Tau fluor counter inconclusive, JMJD2E inh inconclusive
Oc1ccccc1/C=N/N1CCN(c2ccccn2)CC1	Tau ThT inhib inconclusive
COc1cc2cc(C)c3nnc(SCC(N)=O)n3c2cc1OC	none
CCOc1ccc(NC(=O)CC2C(=O)N(c3ccc(OC)cc3)C(=S)N2Cc2ccccn2)cc1 (stereo unspecified)	Tau fluor counter inconclusive
COc1ccc2c(c1OC)C(Cc1ccccc1)N1CCc3cc4c(cc3C1C2)OCO4 (stereo unspecified)	Tau ThT inhib 16µM, Tau fibril FP inconclusive, Tau fluor counter inconclusive, JMJD2E inh inconclusive
Cc1ccc(Oc2c(C(N)=O)cc([N+](=O)[O-])cc2[N+](=O)[O-])cc1	Tau ThT inhib 8.91µM, Tau fibril FP inconclusive, Tau fluor counter inconclusive
Cc1cc(C)c(C(=O)CSC2=NC(N)=C(C#N)C3(CCCCC3)C2C(N)=O)cc1C (stereo unspecified)	Tau ThT inhib 28µM, Tau fibril FP inconclusive, Tau fluor counter inconclusive
O=C(C1CC(Cl)CN1S(=O)(=O)c1ccc(Cl)cc1)N1CCOCC1 (stereo unspecified)	none
COc1ccc2[nH]cc(CCNc3ncncc3-c3ccccc3CN(C)C)c2c1	Tau ThT inhib inconclusive
COc1cccc(N2CCN(C(=O)Cn3c(-c4cccs4)cc4ccccc43)CC2)c1	TRb SRC2 PPI inconclusive, TexasRed fluor 40µM[quencher], Tau fibril FP inconclusive (no result: JMJD2E inh)
COc1cccc2c1NC(C(=O)O)C1CC=CC21 (stereo unspecified)	Tau ThT inhib 16µM, TexasRed fluor inconclusive, Tau fibril FP inconclusive, Tau fluor counter inconclusive, JMJD2E inh inconclusive
O=C(NCCn1cc(SCc2ccccc2)c2ccccc21)c1c(F)cccc1F	Tau ThT inhib inconclusive, Tau fluor counter inconclusive
COc1ccc(C(=O)/C(C#N)=N/Nc2cccc([N+](=O)[O-])c2)cc1	Tau ThT inhib 7.94µM, Tau fluor counter inconclusive
C=CCc1cccc2cc(C(=O)NNC(=O)c3ccncc3)c(=O)oc12	none
CC(=O)[C@]1(O)Cc2c(O)c3c(c(O)c2[C@@H](O[C@H]2C[C@H](N)[C@H](O)[C@H](C)O2)C1)C(=O)c1ccccc1C3=O	Tau ThT inhib 3.5µM, TRb SRC2 PPI inconclusive, TexasRed fluor 45µM[fluorescent], Tau fibril FP inconclusive, Tau fluor counter inconclusive, JMJD2E inh inconclusive
COc1cccc(C(=O)NC(=S)Nc2ccc3oc(=O)ccc3c2)c1	none
CCc1nn(-c2ccccc2)c2nc(-c3ccccc3OC)c3cc(OC)c(OC)cc3c12	TexasRed fluor 0.14µM[quencher], Tau fibril FP inconclusive (no result: JMJD2E inh)
O=C(NNc1nc(-c2ccccc2)cs1)c1ccco1	Tau ThT inhib 11µM, Tau fibril FP inconclusive, Tau fluor counter inconclusive, JMJD2E inh inconclusive
Cc1cc(C)c2c(CC(=O)N(Cc3ccc(N(C)C)cc3)Cc3ccco3)coc2c1	Tau ThT inhib inconclusive, TexasRed fluor inconclusive, Tau fluor counter inconclusive (no result: JMJD2E inh)
O=C(NCCCN1CCOCC1)C(=O)N/N=C/c1ccccc1O	JMJD2E inh 11.2µM
COc1ccc2nc(/N=C\N(C)C)sc2c1	none
COc1ccc(C(=O)NCCn2cc(SCC(=O)Nc3ccc(C)cc3)c3ccccc32)cc1	Tau ThT inhib inconclusive, Tau fluor counter inconclusive (no result: JMJD2E inh)
OCC1CCCN(C2CCN(Cc3nc(Cc4cccc(C(F)(F)F)c4)no3)CC2)C1 (stereo unspecified)	none
CCC(=O)NC(/C=C/c1ccccc1)c1cc([N+](=O)[O-])c2cccnc2c1O (stereo unspecified)	Tau ThT inhib inconclusive
Cc1cc(N/N=C/c2c(O)ccc3ccccc23)nc(-c2ccccc2O)n1	JMJD2E inh 14.1µM
Cc1c(Cl)c(C(F)F)nn1CC(=O)NC1C(=O)N2C(C(=O)O)=C(CSc3nnnn3C)CSC12 (stereo unspecified)	Tau ThT inhib inconclusive, Tau fibril FP inconclusive
Cc1cc(O)c(C=O)c2c1C(=O)Oc1c(COC(=O)/C=C/C(=O)O)c(O)c(C(=O)O)c(C)c1O2	Tau ThT inhib 8.9µM, TRb SRC2 PPI inconclusive, TexasRed fluor 7.1µM[quencher], Tau fibril FP 3.5µM, JMJD2E inh inconclusive
CC(=O)Nc1ccc(NC2=C/C(=N/S(=O)(=O)c3cccs3)c3ccccc3C2=O)cc1	Tau ThT inhib inconclusive, Tau fibril FP inconclusive, Tau fluor counter 5.01µM[quencher]
CCOC(=O)c1[nH]nc(-c2cc(CC)c(O)cc2O)c1-c1cscn1	none
O=C1C2=CC[C@@H]3C(=O)N(c4ccc(F)cc4F)C(=O)[C@H]3[C@H]2[C@H](O)[C@H]2O[C@H]12	Tau ThT inhib 4.5µM, Tau fibril FP inconclusive (no result: JMJD2E inh)
COC(=O)Cn1nc(C)c2c(C)n(-c3ccccc3)nc2c1=O	none (no result: JMJD2E inh)
COc1ccc(N=c2ssnc2Cl)cc1	Tau ThT inhib 12.6µM, Tau fibril FP inconclusive, JMJD2E inh 20µM
C/C(CC(=O)Nc1ccc(Cl)c(C(F)(F)F)c1)=N\NC(=O)c1cc2ccccc2cc1O	Tau ThT inhib 12.6µM, Tau fluor counter 15.8µM[quencher], JMJD2E inh inconclusive
CCOC(=O)c1sc2nc3c(SCCC(=O)O)cc(C(=O)c4cc(OC)ccc4O)cn3c(=O)c2c1C	Tau ThT inhib 25.1µM, JMJD2E inh inconclusive
Cc1ccc(NC(=O)C2CCCN2S(=O)(=O)c2cccc3nsnc23)c(C)c1 (stereo unspecified)	none (no result: JMJD2E inh)
NC(=S)N/N=C/c1coc2cc(Br)ccc2c1=O	Tau ThT inhib 15.8µM, Tau fluor counter inconclusive
O=C1OC(c2ccccc2)=N/C1=C\C=C\c1ccco1	Tau ThT inhib 14.1µM
COCCN(C(=S)Nc1ccc(C)cc1C)C(C)c1ccco1 (stereo unspecified)	none
CC(C)S(=O)(=O)c1csc(NC(=O)Nc2ccc(Cl)cc2)c1	Tau fibril FP inconclusive, Tau fluor counter 16µM[quencher]
